Data published in PubChem BioAssay (NCI).
The panel holds about 83,000 compounds, 20% with a hit somewhere; the sample as a whole holds those more often.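 Percent growth is the endpoint: 0 to 100 indicates growth inhibition (40 means 60% inhibition), 0 means no net growth, and negative values indicate cell death.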 Unmarked numbers belong to inactive results. The source made the active and inactive calls. How the source made its calls: active means growth percent below 10; inactive means the rest.

Assays:
Experiment in all cases: NCI-60 one-dose screen, 48 h (100 = growth as untreated, 0 = no growth, -100 = all killed)
SK-MEL-2 melanoma = conditions: 10 µM
EKVX NSCLC = conditions: 10 µM
SN12C renal = conditions: 10 µM
UO-31 renal = conditions: 10 µM
TK-10 renal = conditions: 10 µM unless noted
ACHN renal = conditions: 10 µM
CAKI-1 renal = conditions: 10 µM
A498 renal = conditions: 10 µM
CCRF-CEM leukemia = conditions: 10 µM
MOLT-4 leukemia = conditions: 10 µM

SMILES | growth (SK-MEL-2 melanoma) | growth (EKVX NSCLC) | growth (SN12C renal) | growth (UO-31 renal) | growth (TK-10 renal) | growth (ACHN renal) | growth (CAKI-1 renal) | growth (A498 renal) | growth (CCRF-CEM leukemia) | growth (MOLT-4 leukemia)
C/C(=C\c1ccc([N+](=O)[O-])cc1)C(=O)O | 110% | 94.7% | 99% | 95.3% | 105% | 98% | 95.6% | 81.7% | 87.6% | 102%
CCOc1ccc(/C=N/N=C(N)N)cc1OCC | 113% | 91.8% | 108% | 74.7% | 106% | 97.4% | 95.7% | 101% | 95.4% | 87.6%
CCOC(=O)C(=O)C=P(c1ccccc1)(c1ccccc1)c1ccccc1 | 99.6% | 105% | 103% | 90.2% | 99% | 108% | 101% | 105% | 99.9% | 101%
Cc1cc2nc(CO)[nH]c2cc1C | 83% | 112% | 105% | 85.8% | 131% | 105% | 110% | 101% | 93.6% | 103%
COc1nc(N)nc2c1ncn2C1OC(CO)CC1O (stereo not given) | 106% | 102% | 103% | 82.4% | 105% | 97.4% | 104% | 114% | 58.8% | 97.7%
O=c1[nH][nH]c(=O)c2cc([N+](=O)[O-])ccc12 | 103% | 106% | 108% | 85.7% | 104% | 107% | 96.8% | 117% | 100% | 100%
Nc1ccc(N)c([N+](=O)[O-])c1 | 115% | 110% | 97.8% | 88.2% | 130% | 102% | 106% | 100% | 107% | 104%
CN1C(=O)CN2CCc3ccccc3C2c2cc(Cl)ccc21 (stereo not given) | 81.7% | 91.5% | 85.1% | 74.3% | 111% | 93.6% | 81% | 54.5% | 93.6% | 105%
COC(=O)c1ccccc1Br | 114% | 81.4% | 92.4% | 96.4% | 103% | 105% | 102% | 104% | 109% | 94.6%
CN(c1ccccc1)c1ncnc2c1ncn2C | 100% | 102% | 98% | 79.9% | 105% | 101% | 94% | 88.4% | 99.1% | 95.6%
O=c1[nH]c(O)c(/C=C2/C=Nc3ccccc32)[nH]1 | 104% | 95% | 98.3% | 68.7% | 99.9% | 87% | 106% | 86% | 58.2% | 73.7%
Brc1cnc2ccccc2c1 | 100% | 103% | 98.4% | 78.2% | 102% | 98.2% | 97.7% | 99% | 108% | 101%
CCOC(=O)c1ccc(Nc2sc(C(=O)c3cccc([N+](=O)[O-])c3)c(N)c2C#N)cc1 | 33% | 62.1% | 52.9% | 31.1% | 74.1% | 41.3% | -17.8% (active) | 38.4% | 5.1% (active) | 23.6%
O=C(CCl)Nc1ccc2c(c1)C(=O)c1ccc(NC(=O)CCl)cc1C2=O | -38.8% (active) | -15.2% (active) | -49.5% (active) | -95.5% (active) | 3% (active) | -65.7% (active) | -88.7% (active) | 12.4% | -46.9% (active) | -31.8% (active)
CC(=O)Nc1c(C)cc(C)cc1C | 102% | 101% | 111% | 95.5% | 104% | 107% | 91.6% | 109% | 107% | 97.2%
NCC(=O)CCC(=O)O | 126% | 109% | 105% | 94.6% | 114% | 99.2% | 109% | 110% | 109% | 108%
S=c1sc2ccccc2n1CN1CCCCC1 | 94% | 104% | 109% | 77.2% | 93.7% | 98.7% | 88.2% | 96.5% | 102% | 112%
Nc1ncnc2c1nc(N)n2C1OC(CO)C(O)C1O (stereo not given) | -11.6% (active) | -33.2% (active) | -22.8% (active) | -53.9% (active) | -14.2% (active) | 2.76% (active) | -28.6% (active) | -80.3% (active) | 1.73% (active) | 1.73% (active)
CN(C)CCN(Cc1ccccc1)c1ccccc1 | 124% | 110% | 97.5% | 107% | 110% | 110% | 77.2% | 99% | 123% | 90.5%
O=[N+]([O-])c1ccc(O)c(S(=O)(=O)O)c1 | 108% | 105% | 90.2% | 116% | 121% | 95.2% | 95.9% | 114% | 102% | 98.4%
CN(C)c1nc2c([nH]1)c(=O)n(C)c(=O)n2C | 98.7% | 104% | 105% | 99.1% | 107% | 102% | 102% | 89.6% | 92.5% | 99.6%
O=[N+]([O-])c1cccc(C(F)(F)F)c1 | 116% | 104% | 95.1% | 96.3% | 108% | 102% | 94.3% | 98.4% | 96.2% | 102%
CC(C)CCOC(=O)c1ccccc1 | 106% | 110% | 102% | 92% | 101% | 111% | 97.1% | 97.7% | 109% | 98.7%
C[C@]12CC[C@@H]3c4ccc(OCC(=O)O)cc4CC[C@H]3[C@@H]1CCC2=O | 105% | 117% | 102% | 86.1% | 103% | 96.9% | 113% | 78.1% | 116% | 86.2%
COc1cc2cc(OC(C)=O)c3cc4c(cc3c2c(OC)c1OC)OCO4 | 109% | 95% | 101% | 89% | 101% | 101% | 99% | 92.5% | 2.13% (active) | 96.6%
O=S(=O)(O)c1ccc(Cl)c(Cl)c1 | 103% | 91.4% | 97.9% | 79.4% | 100% | 97.3% | 84.8% | 99.4% | 103% | 109%
CCOC(=O)CNN | 113% | 113% | 101% | 91.4% | 102% | 119% | 106% | 79.6% | 97.8% | 112%
Cc1cc(N)c(S(=O)(=O)O)c(N)c1 | 109% | 98.9% | 93.8% | 79.1% | 105% | 100% | 90.1% | 101% | 98.1% | 5.11% (active)
S=C1CCCCCN1 | 105% | 98.1% | 100% | 82.5% | 109% | 99.1% | 93.9% | 101% | 107% | 111%
CC(C)C(C#N)(C(C)C)C(C)C | 98% | 96.7% | 99.9% | 81.5% | 96% | 108% | 95.6% | 98.3% | 102% | 104%
